The structures appear in SMILES notation. This is part of a sample that, as a whole, favours compounds with a hit. Of some 83,000 tested, about 20% had one in any assay.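 Activity criterion: percent growth below 10, measured after cells in 96-well plates were exposed to a single compound concentration for 48 hours.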 A number with no mark means an inactive call. Active and inactive are the calls of the source.

Among the test systems are HCT-15 colon; HT29 colon; SNB-75 CNS; SNB-19 CNS; U251 CNS; PC-3 prostate; UACC-62 melanoma; LOX IMVI melanoma; SK-MEL-28 melanoma; SK-MEL-2 melanoma; SN12C renal; UO-31 renal; TK-10 renal; ACHN renal; CAKI-1 renal; A498 renal; CCRF-CEM leukemia; MOLT-4 leukemia; SK-MEL-5 melanoma; EKVX NSCLC.
What all share (assay): NCI-60 one-dose screen, 48 h (100 = growth as untreated, 0 = no growth, -100 = all killed)
Common to all, as to details: 10 µM

On to `COc1cc(-c2cc(/C=C/C(C)=O)[nH]n2)cc(OC)c1OC`, for which the growth is 65.7% in the assay on HCT-15 colon; 66.6% in the assay on HT29 colon; 84.7% with SNB-75 CNS; 69.1% in the assay on SNB-19 CNS; 56.6% with U251 CNS; 71.3% in the assay with PC-3 prostate. Moreover, the growth in the assay with UACC-62 melanoma was 84.6%; with LOX IMVI melanoma, 62%; in the assay on SK-MEL-28 melanoma, 97.4%; in the assay with SK-MEL-2 melanoma it was 87.2%; in the assay on SN12C renal, 67.5%; in the assay on UO-31 renal, 52.4%. Further, the growth with TK-10 renal is 73.8%; in the assay on ACHN renal, 78.7%; in the assay with CAKI-1 renal, 55.2%; with A498 renal it was 90.7%; with CCRF-CEM leukemia it was 20%; in the assay with MOLT-4 leukemia it was 71.2%.
Regarding `CN(C)CCCN1c2ccccc2Sc2ccc(C(F)(F)F)cc21`, the growth was 17.3% in the assay with HCT-15 colon; -8.15% (active) with HT29 colon; -2.79% (active) in the assay on SNB-75 CNS; 35.9% with SNB-19 CNS; 23.3% in the assay with PC-3 prostate; -95.4% (active) with SK-MEL-5 melanoma. The growth is -52.6% (active) in the assay on UACC-62 melanoma; -75.3% (active) in the assay on LOX IMVI melanoma; -64.1% (active) with SK-MEL-28 melanoma; -16.3% (active) in the assay with SK-MEL-2 melanoma; 43.4% with EKVX NSCLC; 18.7% with UO-31 renal. Also, the growth in the assay with CAKI-1 renal is 22.4%; in the assay on A498 renal it was 62.8%; with CCRF-CEM leukemia, 16.5%; in the assay with MOLT-4 leukemia, 6.88% (active).
As for `CC1=CC2OC34COC3CC(OC(=O)C(F)(F)F)C4(C)C2(C)CC1` (stereo unspecified), the growth was 97.4% with HCT-15 colon; 104% in the assay on HT29 colon; 86% in the assay with SNB-75 CNS; 94.5% in the assay on SNB-19 CNS; 101% in the assay with U251 CNS; 100% in the assay with PC-3 prostate. The growth with UACC-62 melanoma is 101%; in the assay with LOX IMVI melanoma it was 97.1%; in the assay with SK-MEL-28 melanoma, 101%; with SK-MEL-2 melanoma, 104%; in the assay with SN12C renal it was 98.4%; in the assay on UO-31 renal, 99.5%. Also, the growth was 98.4% with ACHN renal; 102% with CAKI-1 renal; 79.6% in the assay with A498 renal; 101% in the assay with CCRF-CEM leukemia; 113% in the assay with MOLT-4 leukemia.
Regarding `CC(C)C[C@H](NC(=O)Cn1ccc(Nc2ccccc2)cc1=O)B(O)O`, the growth in the assay with HCT-15 colon is 72.1%; with HT29 colon, 1.28% (active); in the assay on SNB-75 CNS it was 79.9%; with SNB-19 CNS it was 68%; in the assay with U251 CNS, 65.9%; in the assay with PC-3 prostate it was 58.9%. The growth with UACC-62 melanoma is 25%; with LOX IMVI melanoma, 3.14% (active); in the assay with SK-MEL-28 melanoma, 10.6%; in the assay on SK-MEL-2 melanoma, -2.39% (active); in the assay on SN12C renal, 47.9%; with UO-31 renal, 53.9%. Further, the growth is 10.1% with ACHN renal; 45.3% in the assay with CAKI-1 renal; -1.76% (active) in the assay with A498 renal; 3.67% (active) with CCRF-CEM leukemia; 1.94% (active) in the assay with MOLT-4 leukemia.
As to `CCOC(=O)[C@@H]1[C@H](c2ccccc2)[C@H]([N+](=O)[O-])[C@H](c2cn(-c3ccccc3)nc2C)N1Cc1ccccc1`, the growth was 43% in the assay with HCT-15 colon; 76.4% with HT29 colon; 81.5% in the assay on SNB-75 CNS; 77.7% in the assay with SNB-19 CNS; 51.2% in the assay with U251 CNS; 46% with PC-3 prostate. In addition, the growth in the assay on UACC-62 melanoma is 60.9%; with LOX IMVI melanoma, 65.6%; with SK-MEL-28 melanoma, 85.4%; in the assay on SK-MEL-2 melanoma, 85.5%; in the assay on SN12C renal, 88.8%; with UO-31 renal, 71.7%. Further, the growth in the assay with TK-10 renal was 106%; in the assay on ACHN renal, 73.9%; in the assay with CAKI-1 renal it was 69%; with CCRF-CEM leukemia, 59.8%; with MOLT-4 leukemia, 51.7%.
On to `C[N+]1=C(/C=C/c2ccc(I)cc2)C(C)(C)c2ccccc21`, for which the growth with HCT-15 colon is 86.6%; in the assay on HT29 colon it was 97.2%; in the assay on SNB-75 CNS, 95.9%; in the assay on SNB-19 CNS, 96.7%; in the assay with PC-3 prostate it was 87.3%; with SK-MEL-5 melanoma, 90.4%. Besides, the growth is 95.3% in the assay on UACC-62 melanoma; 38% with LOX IMVI melanoma; 84.7% with SK-MEL-28 melanoma; 95.6% in the assay on SK-MEL-2 melanoma; 91.5% with EKVX NSCLC; 83.5% in the assay with UO-31 renal. For the same compound, the growth was 89.2% with TK-10 renal; 94.7% in the assay on ACHN renal; 94.4% in the assay on CAKI-1 renal; 104% with A498 renal; 2.26% (active) in the assay on CCRF-CEM leukemia; 8.77% (active) in the assay on MOLT-4 leukemia.
For the compound `Cc1cc(=O)oc2cc(OCc3cn(CC(O)CO)nn3)ccc12` (stereo unspecified), the growth in the assay with HCT-15 colon is 105%; with HT29 colon, 115%; in the assay with SNB-75 CNS, 132%; in the assay on SNB-19 CNS it was 105%; with PC-3 prostate, 110%; in the assay with SK-MEL-5 melanoma it was 25.5%. In addition, the growth was 97.4% in the assay on UACC-62 melanoma; 103% in the assay on LOX IMVI melanoma; 128% in the assay on SK-MEL-28 melanoma; 115% in the assay on SK-MEL-2 melanoma; 97% in the assay with EKVX NSCLC; 102% in the assay on SN12C renal. Moreover, the growth is 105% with TK-10 renal; 105% in the assay on ACHN renal; 109% with CAKI-1 renal; -3.54% (active) with A498 renal; 92.5% in the assay with CCRF-CEM leukemia; 98.6% in the assay on MOLT-4 leukemia.
In the case of `N#Cc1ccc(-n2cnc(NC(=O)[C@H]3CCN(C#N)C3)c2)cc1`, the growth is 11.1% in the assay on HCT-15 colon; 15.6% in the assay on HT29 colon; -1.74% (active) with SNB-75 CNS; 35.1% in the assay on SNB-19 CNS; 32% with PC-3 prostate; 12.1% in the assay on SK-MEL-5 melanoma. For the same compound, the growth was 18.8% with UACC-62 melanoma; 16.5% with LOX IMVI melanoma; 36.4% in the assay with SK-MEL-28 melanoma; -31.7% (active) in the assay on SK-MEL-2 melanoma; 20.4% in the assay on EKVX NSCLC; 18.6% in the assay with UO-31 renal. In addition, the growth in the assay with TK-10 renal was 21.1%; with ACHN renal, 11.8%; with CAKI-1 renal, 34.9%; in the assay on A498 renal, -18.4% (active); with CCRF-CEM leukemia, 12.3%; in the assay on MOLT-4 leukemia, 9.28% (active).
Turning to `Fc1cc(-c2ncc(-c3cc(F)c(F)c(F)c3)c(NC3CCCCCC3)n2)cc(F)c1F`, the growth with HCT-15 colon is 97%; with HT29 colon, 115%; in the assay on SNB-75 CNS, 85.7%; in the assay with SNB-19 CNS, 99.7%; in the assay on PC-3 prostate, 90.6%; in the assay on SK-MEL-5 melanoma it was 98.1%. Moreover, the growth in the assay on UACC-62 melanoma was 89.4%; with LOX IMVI melanoma it was 102%; in the assay on SK-MEL-28 melanoma, 98.4%; with SK-MEL-2 melanoma it was 111%; with SN12C renal, 87.9%; with UO-31 renal it was 88.8%. The growth is 152% with TK-10 renal; 106% in the assay on ACHN renal; 87.6% in the assay on CAKI-1 renal; 96.8% with A498 renal; 96.2% in the assay on CCRF-CEM leukemia.
